# Test results reported in ChEMBL document CHEMBL3988442, “University of Dundee, Small-Polar-MMV Screening Library” (2021).
# Among all 48,000 compounds or so, about 13,000 (27%) showed an effect of 50% or more. The list shows a part of the results.
# System: Wolbachia pipientis
# Assay: Anti-Wolbachia Cell-Based Screen
# Assay type: functional
# Set-up: scale not given: in the data most compounds retested in dose-response had high values
# Details: 5 µM
row,SMILES,Percent Effect
1,CC(=O)c1cnc(NCC2OCCc3ccccc32)nc1C (stereo unspecified),8.592%
2,CC(C)c1nn(C)c(N(C)C)c1CNCc1ccccc1CN(C)C,-8.36%
3,COCC(=O)Nc1ccc(C)cc1-c1nc(C2CC2)no1,104.3%
4,CCS(=O)(=O)NCCNCc1cc(F)ccc1Br,5.201%
5,CCc1nc(C2CCCN2CC(=O)Nc2c(C)nn(C)c2C)no1 (stereo unspecified),-9.932%
6,Cc1c(NCc2ccccc2C#N)cccc1S(=O)(=O)NC1CC1,7.829%
7,O=C1NCCO[C@H]2CN(C(=O)CC3Cc4ccccc4C3)CC[C@@H]12,-17.08%
8,Cc1nc(O)cc(C2CCN(Cc3ccc(F)c(F)c3)C2)n1.O=C(O)CC(O)(CC(=O)O)C(=O)O (stereo unspecified),92.59%
9,Cn1cc(N2CCC3(CCN(S(=O)(=O)C4CC4)C3)C2=O)cn1 (stereo unspecified),-13.56%
10,Cc1cc(NCc2cn(C)nc2-c2cccnc2)n(C)n1,80.93%
11,CCc1cc(N2CCC(n3cc(C(=O)NCC(C)C)nn3)CC2)ncn1,-7.159%
12,CN1CCN(CC2CC2)C(=O)C12CCN(c1nccs1)CC2,-15.71%
13,CNC(=O)CCc1cc(C)nc(C2CCCCN2)n1 (stereo unspecified),122.2%
14,Cc1ccc(-c2ccnc(NC(C)c3ncc[nH]3)n2)c(C)n1 (stereo unspecified),7.863%
15,CC1=CC(C)(C)N(CN2C(=O)c3ccccc3C2=O)c2ccccc21,-12.76%
16,O=C(c1ccc(OCC2CC2)cc1)N1CCOCC1c1ncon1 (stereo unspecified),-1.778%
17,Cc1ncc(CN(C)CC(O)c2ccc(Br)cc2)s1 (stereo unspecified),5.745%
18,COc1ccccc1S(=O)(=O)CCOC(C)C,8.609%
19,COc1ncccc1NC(=O)NCC1CC1,5.858%
20,Cc1nc(CNC(=O)NC2CCN(c3cccc(Cl)c3)C2)no1 (stereo unspecified),1.056%
21,CC(C)NC(=O)c1nnn(-c2cccc(C(F)(F)F)c2)c1C1CC1,8.497%
22,CC(C)(O)c1cc(CC2(NCc3ccco3)COC2)no1,-7.158%

row,SMILES,Percent Effect
1,CCN(CC1CCOC1)C(=O)c1ccccc1S(C)(=O)=O (stereo unspecified),84.82%
2,COCCn1c2c(ccc1=O)CC(NCc1cnn(C)c1)CC2 (stereo unspecified),90.26%
3,Cc1nc(C)n(CC(C)C(=O)N2CCCN(C3CCCC3)CC2)n1 (stereo unspecified),-15.63%
4,CC(C)C1CN(C(=O)c2nccnc2N)CCS1 (stereo unspecified),-3.274%
5,O=C1NCCN(CC2CC2)C12CCN(Cc1ccco1)CC2,-5.362%
6,CC(C)(C)OC(=O)Cn1cccc(S(=O)(=O)N2CCCC2)c1=O,1.983%
7,CCOCCCn1c(NC(=O)c2cc(C)no2)nc2ccccc21,106.1%
8,Cc1ccc(C(F)(F)F)cc1NCC(=O)Nc1c(C)nn(C)c1C,5.729%
9,Cl.Cl.O=C(CN1CCN(CC(O)C2CC2)CC1)NCc1ccc(F)cc1 (stereo unspecified),3.1%
10,Cc1n[nH]c(C)c1NC(=O)CN1CCOC(Cn2cccn2)C1 (stereo unspecified),4.084%
11,Cc1nc2c(c(=O)n1C)CCN(C(=O)CCc1ccccc1O)CC2,-32.69%
12,CC(=O)c1cc(CN2C[C@@H](CN3CCCC3)[C@@H](CO)C2)n(C)c1,0.4917%
13,COc1cccc(-n2c(C)cc(C(=O)O)c2C)c1,1.282%
14,CC(C)C(=O)N1CC[C@H]2N(C)CC[C@@]2(C(=O)Nc2cccnc2)CC1.O=C(O)C(F)(F)F.O=C(O)C(F)(F)F,118.9%
15,CCCC(=O)N1CCC(c2cc3cccnc3c(O)n2)CC1,125.1%
16,CCS(=O)(=O)c1ncc(CN(C)Cc2ccccc2Cl)n1CCOC,6.102%
17,CN(CC(F)(F)F)C(=O)c1ccc(F)c(NS(C)(=O)=O)c1,-3.424%
18,COCC1CN(C(=O)COc2ccccc2)Cc2ncn(C)c21.O=C(O)C(F)(F)F (stereo unspecified),-7.331%
19,O=C1N[C@H]2OCCC[C@H]2[C@H](c2ccc(C(=O)O)cc2)N1,126.1%
20,COCCN1CCN(CCS(=O)(=O)c2cccc(OC)c2)CC1,2.005%
21,CCc1ccc(S(=O)(=O)Nc2cc(C(=O)O)c(F)cc2F)s1,-4.689%
22,Cc1nocc1C(=O)N1CCCC2(CCN(c3ccsc3)C2=O)C1 (stereo unspecified),2.801%

row,SMILES,Percent Effect
1,C1CN(CC2CCOCC2)Cc2c(CN3CCOCC3)nnn2C1,2.088%
2,COCC(C)(C#N)NC(=O)COc1ccccc1Br (stereo unspecified),-5.931%
3,CC(=O)c1cc(CN2C[C@H]3CC[C@@H]2CN(Cc2c(C)noc2C)C3)cs1,0.576%
4,CCN1CCN(CCNC(=O)c2sc(C)nc2C)CC1,76.69%
5,Cc1cc(CN(C)C(=O)c2ccc(F)cc2F)no1,11.87%
6,CC1CCN(C(=O)[C@@H]2CC[C@@H]3[C@@H](CCN3c3ncc(F)cn3)O2)CC1.O=C(O)C(F)(F)F,-5.679%
7,O=C(C1CCCC1)N1CCCC(c2nc(O)cc(-c3ccncc3)n2)C1 (stereo unspecified),85.76%
8,CC(Cc1cccc(F)c1)C(=O)NS(=O)(=O)c1ccc2c(c1)OCCO2 (stereo unspecified),-30.67%
9,COc1cccc(OCC2CCCN(C(=O)Cc3cccc(O)c3)C2)c1 (stereo unspecified),-41.73%
10,O=C(O)[C@@H]1CN(C(=O)c2ccc(O)cc2)C[C@H]1c1cccc(F)c1,133.5%
11,Fc1ccc(OC2CCN(Cc3nnc(-c4ccco4)o3)CC2)cc1,0.5253%
12,CN(Cc1cc[nH]n1)C(=O)C1CC(=O)N(Cc2ccncc2)C1 (stereo unspecified),23.6%
13,CS(=O)(=O)c1snnc1C1CCN(Cc2ccncc2)CC1,-7.486%
14,NC(=O)C(NC(=O)Cc1cnn(-c2ccccc2)n1)c1ccccc1 (stereo unspecified),-10.55%
15,Cc1nccn1C1CCCN(C(=O)c2ccc3c(c2)COC3)C1 (stereo unspecified),0.6755%
16,O=C(c1nc2c(s1)CCCN2CC1CC1)N1CCCC1,21.73%
17,CC(O)CCN(C)S(=O)(=O)Cc1ccc(Br)cc1 (stereo unspecified),-1.579%
18,Cc1nsc(N2CCN(C(=O)Nc3ccc4[nH]ccc4c3)CC2)n1,0.5995%
19,CS(=O)(=O)NC[C@]12COC[C@H]1CN(C(=O)c1ccncn1)C2,0.7032%
20,Cc1cc(=O)[nH]c(-n2nc(C)c(CCC(=O)NCC(C)C)c2C)n1,133.4%
21,COc1ccccc1CN1C(=O)O[C@@H]2CN(c3ccccn3)C[C@@H]21,2.644%
22,c1nc(CSc2nnc(C3CC3)s2)cs1,-11.09%
